Measurements taken from PubChem BioAssay (NCI).
About 79,000 compounds went through this panel and 15% of them were active in at least one assay; those are over-represented in the sample as a whole. Unmarked numbers belong to inactive results. Activity calls are given as the source filed them. Cut-off read from the data, not from the text of the source: active = growth inhibition above about 70%; inactive = the rest.

Columns and labels:
[1] = NCI Yeast Anticancer Drug Screen. Data for the rad50 strain (AID 155);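 note: 0% = growth of vehicle-only cultures of the same strain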; settings: S. cerevisiae rad50 strain growth inhibition, hits give high values
Summary of the method: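 Vehicle-treated cultures provide the reference for the growth inhibition reported for compound-exposed, repair-deficient yeast.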

[2] = NCI Yeast Anticancer Drug Screen. Data for the mec2-1 strain (AID 157); settings: S. cerevisiae mec2-1 strain, hits give high values
Summary of the method: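 Test agents were screened against the mec2-1 yeast strain, with defined DNA repair or cell cycle alteration. Growth was scored as inhibition against vehicle-only controls.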

[3] = NCI Yeast Anticancer Drug Screen. Data for the sgs1 mgt1 strain (AID 161);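 note: 0% = growth of cultures given vehicle only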; settings: S. cerevisiae sgs1 mgt1 strain, hits give high values
Summary of the method: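 Genetically altered yeast, compound exposure, growth inhibition relative to vehicle.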

[4] = NCI Yeast Anticancer Drug Screen. Data for the cln2 rad14 strain (AID 165);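 note: 0% = growth equal to vehicle treated cultures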; settings: S. cerevisiae cln2 rad14 strain, hits give high values
Summary of the method: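 Growth of compound-exposed yeast (cln2 rad14 genotype) measured and expressed as inhibition relative to vehicle.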

[5] = NCI Yeast Anticancer Drug Screen. Data for the bub3 strain (AID 167); settings: S. cerevisiae bub3 mutant strain, hits give high values
Summary of the method: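 Mutant yeast screening strain plus compound; vehicle-treated cultures serve as the 0% inhibition reference.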

[6] = NCI Yeast Anticancer Drug Screen. Data for the mlh1 rad18 strain (AID 175); settings: S. cerevisiae mlh1 rad18 strain growth inhibition, hits give high values
Summary of the method: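 In this whole-cell yeast screen, a strain with altered DNA damage repair is challenged with compound, and its growth is measured against matched vehicle-treated controls.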

[7] = at 5.0 µM (retest, dose inferred, filed as 0.5)
[8] = at 50.0 µM (retest, dose inferred, filed as 5.0)

Row | SMILES | growth inhibition [1, 7] [%] | growth inhibition [1, 8] | growth inhibition ([1]; at 50.0 µM) | growth inhibition [2, 7] [%] | growth inhibition [2, 8] | growth inhibition ([2]; at 50.0 µM) | growth inhibition [3, 7] [%] | growth inhibition [3, 8] | growth inhibition ([3]; at 50.0 µM) | growth inhibition [4, 7] [%] | growth inhibition [4, 8] | growth inhibition ([4]; at 50.0 µM) | growth inhibition [5, 7] [%] | growth inhibition [5, 8] | growth inhibition ([5]; at 50.0 µM) | growth inhibition [6, 7] [%] | growth inhibition [6, 8] | growth inhibition ([6]; at 50.0 µM)
1 | CCC[CH2][Sn]([CH2]CCC)([O]C(=O)c1cc(F)ccc1F)[O]C(=O)c1cc(F)ccc1F | 42 | 42% | 84.1% (active) | 25 | 25% | 83.6% (active) | 33 | 33% | 73.1% (active) | 13 | 13% | 70.4% (active) | 22 | 22% | 79.2% (active) | 20 | 20% | 78.2% (active)
2 | C(=C\c1cnnc2ccccc12)/c1ccco1 | 2 | 32% | 58.2% | 5 | 33% | 20.4% | 6 | 39% | 29.4% | 2 | 31% | 80.8% (active) | -2 | 27% | 18.8% | 2 | 40% | 39.8%
3 | COc1ccc2nc3cc(Cl)ccc3c(Nc3ccc(O)c(CN4CCN(C)CC4)c3)c2c1 | 25 | 43% | 66.9% | 7 | -11% | -26.7% | 8 | 6% | 32% | 21 | 2% | 27.6% | 8 | 6% | -33.8% | 13 | 1% | -2.9%
4 | COC(=O)Cn1/c(=N\N=C(/C)c2ccc(C)cc2)sc2ccccc21 | -13 | 7% | 35% | -2 | -2% | 26.7% | -10 | 28% | 40.4% | -10 | 16% | 15.3% | -11 | 11% | 35.9% | -20 | 36% | 40.6%
5 | CCCCC(CC)CN1C(=O)C2C3C=CC(C3)C2C1=O (stereo not given) | -15 | -20% | 32.5% | -9 | -20% | 19.1% | -2 | -9% | 39.2% | 28 | -49% | -4.45% | 3 | -26% | 39.1% | -6 | -15% | 7.15%
6 | CCN(CCO)CC1OC(OC)C2OC(C)(C)OC12 (stereo not given) | -1 | 83% (active) | 10% | 0 | 91% (active) | 2.55% | -2 | 84% (active) | -0.9% | -3 | 83% (active) | 85.8% (active) | -2 | 89% (active) | 24.5% | -1 | 90% (active) | 35.7%
7 | C/C=C/C=C/C(=O)Nc1ccc([N+](=O)[O-])cc1 | 0 | 53% | 39.8% | -5 | 39% | -0.4% | -1 | 74% (active) | 87% (active) | -9 | 16% | 10.7% | 0 | 63% | 36.4% | 0 | 32% | 32.4%
8 | O=C(O)/C=C/C(=O)c1ccccc1 | 7 | 76% (active) | 15.1% | 5 | 72% (active) | 57.5% | 3 | 66% | 46.3% | -3 | 13% | 3.6% | -6 | 71% (active) | 67.2% | 6 | 80% (active) | 72% (active)
9 | COc1ccc(OC)c2c(=S)c3ccccc3[nH]c12 | -1 | 75% (active) | 85.3% (active) | 0 | 44% | 26.2% | -5 | 43% | 60.6% | -5 | -5% | 40.6% | -6 | 37% | 60.2% | -5 | 65% | 91.1% (active)
10 | Cc1ccsc1/C=N/Nc1cc(C)c2cccc(C)c2n1 | 1 | 47% | 48.5% | -23 | 21% | 30.3% | -11 | 24% | 48.4% | 4 | 38% | 33.8% | -12 | 63% | 15.4% | -8 | 57% | 63.2%
